This is an account of results in PubChem BioAssay (NCI).

Where “and” joins values, the source holds several entries; their conditions need not be identical. Equal values may be shown once. About 79,000 compounds went through this panel and 15% of them were active in at least one assay; those are over-represented in the sample as a whole. Some structures have more than one record in an assay (separate samples or runs), and their calls can disagree. Calls of active or inactive are those of the source. Rule as the data show it: active = growth inhibition above about 70%; inactive = the rest.

The first experiment in a line: NCI Yeast Anticancer Drug Screen. Data for the sgs1 mgt1 strain (AID 161).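 Also: 0% = growth of cultures given vehicle only.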 The note with it: S. cerevisiae sgs1 mgt1 strain, at 50.0 µM, stronger effect = higher value. An outline of the steps: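 Genetically altered yeast, compound exposure, growth inhibition relative to vehicle.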
As to `O=C(Nc1ccccc1)C(Cl)(Cl)Cl`, the growth inhibition was 11.1% (inactive).

As for `O=[N+]([O-])c1cccc2c([N+](=O)[O-])cccc12`, the growth inhibition was -1.15% (inactive). Same read-out and setting: as for `O=C(O)CCCNSc1ccccc1[N+](=O)[O-]`, the figure is 73% (active); as for `NC(=Nc1ccccc1)N/N=C/c1c[nH]c2ccccc12`, -20.2% (inactive).

Turning to `C1=C/CCC2NC2C/C=C/CCC/1` (centres undefined), the growth inhibition was -10.6% (inactive). For `C=C(C)C1(CC)C(=O)NC(=O)N(C)C1=O` (centres undefined), the growth inhibition is -1.25% (inactive) and -7.5% (inactive). On the same count and under the same terms, as for `CC(C)(C)C1=CC(=C(P(=O)(O)O)P(=O)(O)O)C=C(C(C)(C)C)C1=O`, the figure is -49.5% (inactive).

With `CCCNP(=S)(NCCC)NCCC`, the growth inhibition is 8.5% (inactive).

`OCCN=Cc1ccccc1O.OCCN=Cc1ccccc1O.[Ni]`: the growth inhibition was 17.9% (inactive). Regarding `O=c1c2cc(Br)ccc2[nH]c(=S)n1-c1ccc(Br)cc1`, the growth inhibition is 15.2% (inactive). As to `O=Cc1ccccc1O`, the growth inhibition was 12.4% (inactive).

With `COc1cc(CC(C)N)ccc1O` (centres undefined), the growth inhibition is -14.2% (inactive).

For the molecule `CCC1(CC(C)(C)Cl)C(=O)NC(=O)NC1=O`, the growth inhibition was -21.4% (inactive). For `CC1(Cl)CC2C(CC1Sc1nnnn1-c1ccccc1)C2(C)C` (centres undefined), the growth inhibition was -7.2% (inactive). Take `COC(=O)C1(C(=O)OC)Cc2ccc(C)cc2C2=C1C(=O)c1ccccc1C2=O`: the growth inhibition is 5.5% (inactive). Turning to `O=[N+]([O-])c1cc(C2CCCCC2)c(O)c([N+](=O)[O-])c1`, the growth inhibition was 18% (inactive) and 80.8% (active). Turning to `C=C(C)C1(CC(C)C)C(=O)NC(=O)NC1=O`, the growth inhibition is -7.55% (inactive) and 1.75% (inactive).

On to `CC(=O)[O-].Cn1ccnc1CNCc1nccn1C.[Cu+2].[O-][Cl+3]([O-])([O-])[O-]`, for which the growth inhibition is 3.3% (inactive). On to `CC(=O)OC1CCC2(C)C3CCC4(C)C(c5ccc(=O)oc5)CC5OC54C3CCC2(O)C1` (centres undefined), for which the growth inhibition is 19.6% (inactive). With `C[CH2][Sn]([CH2]C)([O]c1cccccc1=O)[O]c1cccccc1=O`, the growth inhibition was 94.2% (active). For `O=C(CS(=O)(=O)O)Nc1ccccc1`, the growth inhibition was 27.9% (inactive). As for `O=C1CCP(c2ccccc2)(c2ccccc2)(c2ccccc2)O1`, the growth inhibition was 23.1% (inactive). Take `O=C(NC(=S)N1CC1)c1ccccc1`: the growth inhibition is -7% (inactive). For `CCC[CH2][Sn]([CH3])([CH3])[CH2]CC[N+](C)(C)C`, the growth inhibition was 16.9% (inactive).

The next experiment is described as follows: NCI Yeast Anticancer Drug Screen. Data for the cln2 rad14 strain (AID 165).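 Also: 0% = growth equal to vehicle treated cultures.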 The note with it: S. cerevisiae cln2 rad14 strain, at 50.0 µM, stronger effect = higher value. An outline of the steps: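 Growth of compound-exposed yeast (cln2 rad14 genotype) measured and expressed as inhibition relative to vehicle.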
Take `CN(N=O)c1ccc([N+](=O)[O-])cc1`: the growth inhibition was 18.2% (inactive). The same measure, in the same setting: as for `C1=CC(N2CCOCC2)CC1` (centres undefined), the figure is -45.5% (inactive). `CC1=CC(C)=Nc2ccc(C)cc2N1`: the growth inhibition is -2.65% (inactive). On to `CC[C@@]1(O)C(=O)OCc2c1cc1n(c2=O)Cc2c-1nc1ccccc1c2C=Nc1ccccc1N[C@@H]1c2cc3c(cc2[C@@H](c2cc(OC)c(O)c(OC)c2)[C@H]2C(=O)OC[C@@H]21)OCO3`, for which the growth inhibition was 63% (inactive) and 82% (active). Turning to `O=[N+]([O-])c1ccc(Cl)c([N+](=O)[O-])c1`, the growth inhibition was 96.3% (active). For the molecule `NC1=NC(=O)C(c2ccccc2)(c2ccccc2)O1`, the growth inhibition is -0.65% (inactive). For the molecule `c1ccc2c(c1)sc1sc3ccccc3[n+]12`, the growth inhibition was 3% (inactive).

Take `O=C(c1ccc([N+](=O)[O-])cc1)C1NC1c1ccccc1` (centres undefined): the growth inhibition was -2.65% (inactive). With `COC(=O)c1ccc(C=C(C#N)C#N)cc1`, the growth inhibition was 30.6% (inactive). As to `CP(O)(=S)C1CCCCC1` (centres undefined) (tested in a mixture with another compound), the growth inhibition was 5.3% (inactive). As to `CC(C)CC(NC(=O)C(Cc1ccccc1)NC(=O)CNC(=O)CNC(=O)C(N)Cc1ccc(O)cc1)C(=O)O` (centres undefined), the growth inhibition is -7.5% (inactive). Same read-out and setting: as for `CC(C(=O)O)C(Br)C(=O)O` (centres undefined), the figure is 3.55% (inactive); as for `Cc1cccc[c]1[Sb](=[O])([OH])[OH]`, -7.35% (inactive). In the case of `CCN(CC)C(=O)N1CC2CCC(C1)N2C`, the growth inhibition was -5.45% (inactive).

For `S=c1sc(-c2ccc(Cl)cc2)c[se]1`, the growth inhibition was -33.2% (inactive). For the molecule `Oc1ccc(C=NCC2CCCC[N-]2)c(O)c1.Oc1ccc(C=NCC2CCCC[N-]2)c(O)c1.[Ni+2]` (centres undefined), the growth inhibition is 5.15% (inactive). As for `O=C(Nc1ccccc1)C(Cl)(Cl)Cl`, the growth inhibition was -10.2% (inactive).

In the case of `O=[N+]([O-])c1cccc2c([N+](=O)[O-])cccc12`, the growth inhibition is -4.85% (inactive). `O=C(O)CCCNSc1ccccc1[N+](=O)[O-]`: the growth inhibition is 48.9% (inactive). As for `NC(=Nc1ccccc1)N/N=C/c1c[nH]c2ccccc12`, the growth inhibition was 3.45% (inactive).

Regarding `C1=C/CCC2NC2C/C=C/CCC/1` (centres undefined), the growth inhibition was -18.4% (inactive).

Consider `C=C(C)C1(CC)C(=O)NC(=O)N(C)C1=O` (centres undefined), for which the growth inhibition is 10.2% (inactive) and -11.2% (inactive). As to `CC(C)(C)C1=CC(=C(P(=O)(O)O)P(=O)(O)O)C=C(C(C)(C)C)C1=O`, the growth inhibition is -21.9% (inactive).

Turning to `CCCNP(=S)(NCCC)NCCC`, the growth inhibition is -16.4% (inactive). In the case of `OCCN=Cc1ccccc1O.OCCN=Cc1ccccc1O.[Ni]`, the growth inhibition was -26.4% (inactive).

On to `O=c1c2cc(Br)ccc2[nH]c(=S)n1-c1ccc(Br)cc1`, for which the growth inhibition is 18% (inactive).

Regarding `O=Cc1ccccc1O`, the growth inhibition was -10.4% (inactive). For `COc1cc(CC(C)N)ccc1O` (centres undefined), the growth inhibition was -46.4% (inactive). `CCC1(CC(C)(C)Cl)C(=O)NC(=O)NC1=O`: the growth inhibition was -30.7% (inactive).

On to `CC1(Cl)CC2C(CC1Sc1nnnn1-c1ccccc1)C2(C)C` (centres undefined), for which the growth inhibition is -20.6% (inactive). Still for that read-out and setting: as for `COC(=O)C1(C(=O)OC)Cc2ccc(C)cc2C2=C1C(=O)c1ccccc1C2=O`, the figure is 7.55% (inactive).

For `O=[N+]([O-])c1cc(C2CCCCC2)c(O)c([N+](=O)[O-])c1`, the growth inhibition is -8.75% (inactive) and 59.2% (inactive).

Take `C=C(C)C1(CC(C)C)C(=O)NC(=O)NC1=O`: the growth inhibition is 2.3% (inactive) and -2.6% (inactive). In the case of `CC(=O)[O-].Cn1ccnc1CNCc1nccn1C.[Cu+2].[O-][Cl+3]([O-])([O-])[O-]`, the growth inhibition is 18.6% (inactive). Turning to `CC(=O)OC1CCC2(C)C3CCC4(C)C(c5ccc(=O)oc5)CC5OC54C3CCC2(O)C1` (centres undefined), the growth inhibition is -1.8% (inactive).

Turning to `C[CH2][Sn]([CH2]C)([O]c1cccccc1=O)[O]c1cccccc1=O`, the growth inhibition was -15.6% (inactive).

Take `O=C(CS(=O)(=O)O)Nc1ccccc1`: the growth inhibition was 14.7% (inactive).

For the molecule `O=C1CCP(c2ccccc2)(c2ccccc2)(c2ccccc2)O1`, the growth inhibition is 25.7% (inactive). Take `O=C(NC(=S)N1CC1)c1ccccc1`: the growth inhibition is -7.8% (inactive). Turning to `CCC[CH2][Sn]([CH3])([CH3])[CH2]CC[N+](C)(C)C`, the growth inhibition is 45% (inactive).
